High-throughput results as filed in PubChem BioAssay.
TDP1 cell noCPT – qHTS for Inhibitors of human tyrosyl-DNA phosphodiesterase 1 (TDP1): qHTS in cells in absence of CPT; DT40 Tdp1-/- hTDP1 cells, no CPT, ATP luminescence, 48 h; Potency, µM (top dose mostly 46.2 µM), usual class: inhibitors; 420,000 tested, 15% active; AID 686978, 2013; note: nearly all actives have a fitted effect of over 55% in size
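A cellular qHTS used chicken DT40 cells lacking endogenous Tdp1 but carrying stably transfected human TDP1. Compounds were applied without camptothecin, and cell growth kinetics were judged by ATP-dependent luminescence after ≥48 hr.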
DT40 TDP1 CPT – growth inhibition of DT40 Tdp1-/-;hTDP1 cells with camptothecin (screen for TDP1 inhibitors); AID 686979; chicken DT40 Tdp1-/-;hTDP1 cells + 20 nM CPT, ATP luminescence, 48 h; 420,000 tested, 12% active; Potency, µM (doses to about 46.2 µM), hits mostly inhibitors; note: nearly all actives have a fitted effect of over 55% in size
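Cell growth measured by CellTiter-Glo luminescence after a minimum 48 h, 37 C compound exposure with 20 nM CPT in Tdp1-knockout DT40 cells stably expressing hTDP1, seeded 400/well; qHTS titration format.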
TGFb SMAD3 inh – TGF-b pathway inhibition | HepG2 CAGA-GFP TGF-b/SMAD3 reporter, GFP fluorescence, 18 h; TGF-beta stimulated, 500 pg/mL final | Potency, µM (titrated, usually from 46.1 µM), usual class: inhibitors | 410,000 tested, 1.2% active; note: nearly all actives have a fitted effect of over 65% in size
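HEPG2 CAGA-GFP cells (1000/well, DMEM with 1% FBS) were pre-incubated 2 h at 37 degrees C, given compound by pin tool, then stimulated with TGF-beta at 500 pg/mL final for 18 h before per-cell GFP fluorescence imaging.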
S2 tox – cell viability loss in ATXN counter-screen; S2 cells (HEK-293 line with an ATXN2-luciferase reporter) viability, CellTiter-Fluor protease fluorescence, 24 h; Potency, µM (titrated, usually from 56.7 µM), hits mostly cytotoxic; 400,000 tested, 0.49% active; AID 651635; note: nearly all actives have a fitted effect of over 40% in size
ATXN2 expr inh – reduces ATXN2 reporter expression in HEK-293 cells | HEK-293 ATXN2-luciferase reporter, luminescence, 24 h | Potency, µM (highest dose often 57 µM), actives largely listed as inhibitors | 360,000 tested, 0.72% active; note: nearly all actives have a fitted effect of over 55% in size
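ATXN2-luciferase reporter cells (luciferase flanked by upstream and downstream ATXN2 gene portions) were treated 24 h at 37 °C with compounds at up to 57 uM. SteadyGlo luminescence gave expression; GF-AFC fluorescence gave viability.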
HepG2 viability – kills HepG2 cells in TGF-b inhibitor counter-screen. HepG2 CAGA-GFP viability, ATP luminescence, 18 h. AID 588856. Potency, µM (titrated, usually from 46.1 µM), usual class: cytotoxic. 410,000 tested, 0.76% active
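CellTiter-Glo luminescence gave cytotoxicity after 18 hours at 37 degrees C. The cells were HepG2 CAGA-GFP in 1% FBS DMEM, stimulated with 500 pg/mL TGF-beta after compound addition. %Activity was normalised to no-cell wells (complete cell-killing) and DMSO (no toxicity), and curves were fitted and classified.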
Numbers stand for hits; – = inactive; ? = inconclusive; · = not tested or not shown; [ ] = remark or other dose. Sampled rows, rich in hits. Any-hit rate of the full collection: about 17%. Calls come from the whole dose curve; as a rule, active = well fitted curve in the direction sought with a large enough effect; inconclusive = small, poorly fitted or top-dose-only effect, or another doubt; inactive = no such curve, though single readings can be large; an effect the other way counts as inactive or inconclusive.

SMILES | TDP1 cell noCPT | DT40 TDP1 CPT | TGFb SMAD3 inh | S2 tox | ATXN2 expr inh | HepG2 viability
COCC(C)N1CCC(Oc2ccc(C(=O)NCc3ccccn3)cc2)CC1 (stereo not given) | – | – | – | – | – | –
CC(=O)Nc1ccc(CN(C)CC2CCCN(CCc3cccc(C(F)(F)F)c3)C2)cc1 (stereo not given) | ? | 13µM | – | – | – | –
Cc1c(C(=O)OC2CCCC2)[nH]c2c1C(=O)CC(c1ccc(C(C)(C)C)cc1)C2 (stereo not given) | ? | 18µM | – | – | – | –
CCc1nc2oc3cc(OC)ccc3c(=O)c2c(=O)n1Cc1ccco1 | – | – | – | – | – | –
COc1cccc(C(=O)Oc2ccc3ccc(O)cc3c2)c1 | – | – | – | ? | – | –
COc1cc(NC2CCCCC2O)c2nc(-c3ccc(Cl)cc3)ccc2c1 (stereo not given) | ? | 21µM | ? | – | – | –
COc1ccc2c(c1)c1c(c(=O)n(CCc3ccccc3)c(=O)n1Cc1ccccc1)n2C | – | – | – | – | – | –
CC(C)c1ccc(Nc2cc(C(=O)NCCc3ccccc3)c3ccccc3n2)cc1 | ? | ? | – | – | – | –
COCCNc1cc(N2CCN(C3CCCCC3)CC2)c2noc3c2c1C(=O)c1ccccc1-3 | 16µM | 18µM | – | · | · | –
CC1(C(=O)Nc2cccc(Oc3ccccc3)c2)Cc2c(-c3ccc4c(c3)OCO4)ccnc2O1 (stereo not given) | 13µM | ? | ? | – | – | –
CCc1nc(Nc2ccc(F)c(Cl)c2)c2c3c(sc2n1)CCCC3 | 5.8µM | 5.8µM | – | – | – | –
CCOC(=O)C1CCCN(c2cc(C)nc3cc(-c4ccc(F)cc4)nn23)C1 (stereo not given) | 23.1µM | 23.1µM | – | – | – | –
Cc1ccc(OCCCC(=O)NNC(=O)c2ccccn2)cc1 | 5.8µM | 6.5µM | – | – | ? | –
O=c1c2ccccc2nnn1CSc1nc2ccccc2c(=O)n1Cc1ccco1 | 21µM | 23µM | – | – | – | –
C=CCNc1ncnc2c1ncn2[C@H]1CN(Cc2cccc3ccccc23)C[C@@H](CO)O1 | ? | ? | – | – | – | –
CCOC(=O)c1c(C)[nH]c(C)c1S(=O)(=O)N1CCN(c2cccc(C(F)(F)F)c2)CC1 | ? | ? | ? | · | · | –
C[C@H](CO)N1C[C@H](C)[C@@H](CN(C)S(=O)(=O)c2cn(C)cn2)Oc2ccc(NC(=O)C3CCCCC3)cc2C1=O | – | – | – | – | – | –
CCc1nc2ccc(C(=O)NC(C)(C)C)cn2c1N(CC)Cc1cccc(Br)c1 | 16µM | 18µM | ? | ? | – | –
O=C(Cc1nc2ccccc2[nH]1)N1CCC(n2c(C3CCC3)nc3cccnc32)CC1 | – | – | · | – | · | ·
C=Nc1ccc(/C=C/c2ccnc3ccccc23)cc1 | 11µM | 22µM | – | · | · | –
Cc1cc([N+](=O)[O-])ccc1NC(=O)Nc1ccc(F)cc1F | 4.61µM | 5.17µM | – | – | – | –
CCc1nc2ccc(C(=O)NCCOc3ccc(OC)cc3)cn2c1N(C)Cc1ccc(N(C)C)cc1 | ? | 23µM | – | – | – | –
CCOC(=O)c1noc2ncnc(NCc3ccccc3OC)c12 | – | ? | ? | – | – | –
COc1cc(C[C@@H]2NCCc3cc(O)c(O)cc32)cc(OC)c1OC | – | – | · | – | · | ·
Cc1nnc2sc(-c3ccc(NC(=O)c4ccc(-c5ccc(Cl)cc5Cl)o4)cc3)nn12 | ? | 16µM | – | – | – | –
O=C1NC2c3c(I)sc(I)c3C(=O)C2O1 (stereo not given) | 7.31µM | 6.51µM | ? | · | ? | –
O=C(c1ccc2c(c1)N(Cc1ccccc1F)C(=O)c1ccccc1S2(=O)=O)N1CCCCC1 | 16µM | ? | ? | – | – | –
CC(C)(C)Cc1c(-c2ccc(F)cc2)nc2ccc(Br)cn12 | 16µM | ? | ? | ? | ? | –
O=C(NC1CCCc2ccccc21)c1ccc(F)cc1F (stereo not given) | ? | – | – | – | – | –
CCc1ccccc1NS(=O)(=O)c1ccc(OC)c2ncccc12 | 10µM | 18µM | ? | ? | ? | –
